A selection: hits, their analogues and other compounds. The true share with any hit is near 3.7%.
BoNT A protease = BoNT/A light chain protease inhibitors, primary screen, biochemical, flow cytometry, MLPCN library | Botulinum neurotoxin type A light chain protease (Clostridium botulinum A str. ATCC 3502) | multiplex microsphere protease substrate cleavage | inhibition, % at 10 µM | 0.17% of 360,000 active; also: plate controls were buffer without enzyme for full effect and enzyme alone for no effect
MazEF act = activators of E. coli MazEF toxin-antitoxin RNase, primary screen, biochemical, fluorescence, uHTS; Endoribonuclease toxin MazF (Escherichia coli (strain K12)), P0AE70; FAM/BHQ RNA-DNA oligo cleavage fluorescence, 5 h; activation, % at 20 µM; 0.32% of 350,000 active; in the data active = activation above about 50%
Target sequence (P0AE70 whole entry, looked up): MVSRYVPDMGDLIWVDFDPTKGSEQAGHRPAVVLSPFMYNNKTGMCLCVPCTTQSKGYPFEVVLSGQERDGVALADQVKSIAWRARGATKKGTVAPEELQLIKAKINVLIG
Autofluor counter = compound fluorescence in toxin protease inhibitor counterscreen; AID 624483; 3.1% of 360,000 active; fluorescence intensity (concentration not given with the values); compound autofluorescence counterscreen, microsphere flow cytometry; active compounds read high; in the data active = fluorescence intensity above about 16000; inconclusive = no clear call, values can overlap the other calls
Anthrax LF prot = Bacillus anthracis LF protease inhibitors, primary screen, biochemical, multiplex microsphere, MLPCN library; multiplex microsphere protease cleavage assay; inhibition, % at 10 µM; 0.12% of 360,000 active; Lethal factor (Bacillus anthracis), P15917; also: plate controls were buffer without enzyme for full effect and enzyme alone for no effect
BoNT F protease = BoNT/F light chain protease inhibitors, primary screen, biochemical, flow cytometry, MLPCN library; Botulinum neurotoxin type F light chain protease (Clostridium botulinum); Multiplex microsphere protease cleavage assay; inhibition, % at 10 µM; 0.22% of 360,000 active; AID 588497, 2011; in the data active = inhibition above about 35%, passing the limit was not always enough; inconclusive = no clear call, values can overlap the other calls; also: plate controls were buffer without enzyme for full effect and enzyme alone for no effect
An asterisk follows results filed as active; ? = inconclusive; nt = not tested or not shown. Rule as the data show it, unless noted: active = inhibition above about 30%; inconclusive = no clear call, values can overlap the other calls; inactive = below that.

SMILES	BoNT A protease	MazEF act	Autofluor counter	Anthrax LF prot	BoNT F protease
CC(=O)c1ccc(S(=O)(=O)NCCc2csc(-c3cccnc3)n2)cc1	0	-5	6179	6	-3
Cc1nn(Cc2ccc([N+](=O)[O-])cc2)c(=O)n1-c1ccccc1	?	-3	17702*	-10	10
CCc1ccc(C(=O)CSc2nc3ccccc3c(=O)[nH]2)cc1	0	5	21509*	-6	1
CSc1ccccc1NC(=S)Nc1ccccc1C(F)(F)F	0	-13	19907*	-1	1
O=S(=O)(Nc1nc2ccccc2s1)c1cnc(Cl)c(Br)c1	-1	4	4171	-2	-3
O=C(NCc1ccccn1)c1cc2cc(Br)ccc2oc1=O	-6	-2	25730*	-2	-10
COc1ccc(CN2CCNC(=O)C2CC(=O)NCc2cc(C)n(C)n2)c(F)c1 (centres undefined)	0	0	5777	-2	-3
Cc1cccc(NC(=O)C2C(C(=O)O)C3C=CC2C32CC2)c1C (centres undefined)	0	6	5639	7	2
COc1ccc(C2=Nn3c(nnc3-c3ccccn3)SC2)cc1OC	?	8	22882*	-1	-1
COC(=O)c1ccc(NC(=O)CN2C(=O)C3C4C=CC(C4)C3C2=O)cc1 (centres undefined)	-3	6	17210*	-1	-3
Cc1ccc2nc(-c3ccccc3)cc(C(=O)N(C)CC(=O)Nc3ccccc3Br)c2c1	-7	-4	4989	-6	-12
O=C1C(=O)N(c2cccc(Cl)c2)C(c2ccccc2[N+](=O)[O-])/C1=C(\O)c1ccccc1 (centres undefined)	-2	1	21218*	0	0
CC12C=CC3(CN(Cc4ccccc4)C(=O)C3C1C(=O)NC1CC1)O2 (centres undefined)	0	4	22134*	1	1
Cc1cc(C)n2nc(C(=O)OCC(=O)N(C)CC(=O)Nc3ccccc3Cl)nc2n1	-4	-3	6155	-6	-12
CC1(C)CC(=O)C(CO)=C(c2cccc3ccccc23)C1=O	0	5	3907	-6	-2
N#CCCCn1c(-c2ccccc2)noc1=O	?	2	23665*	-4	-2
Cc1cccc(C)c1-n1nnnc1SCSc1nnnn1-c1c(C)cccc1C	?	-2	21580*	-1	5
CCCn1c(SCC(=O)Nc2ccccc2N2CCOCC2)nc2c1c(=O)n(C)c(=O)n2C	0	10	2836	0	?
CCN(CC)CCNC(=O)c1c(C)oc2cc(Br)c(OC)cc12	4	9	21610*	-4	7
O=C(c1ccccc1)N1CCCC(C(=O)N2CCc3ccccc3C2)C1 (centres undefined)	0	-1	5418	3	-16
COc1ccccc1C1(O)C(=O)Nc2ccccc21 (centres undefined)	2	-2	3659	4	12
c1ccc(Nc2nc(N3CCCCC3)nc(N3CCCCC3)n2)cc1	0	-4	4303	2	9
CN(C)c1nc(N2CCN(c3ccccc3)CC2)c(C#N)c(=O)o1	0	4	5550	-4	-4
Cc1ccc2c(c1)sc1nc(=O)n(-c3cccc(Cl)c3)c(=O)n12	1	12	22395*	-1	1
CS(=O)(=O)n1nc(-c2ccc(Cl)cc2)nc1SCc1ccccc1	-4	3	24875*	-1	-6
SMILES	BoNT A protease	MazEF act	Autofluor counter	Anthrax LF prot	BoNT F protease
CCOC(=O)C(=O)NC(C)c1ccccc1 (centres undefined)	-2	-7	4953	1	-6
O=C(CCCn1c(=O)c2sccc2n(CC(=O)NCc2ccco2)c1=O)NCc1ccco1	?	-11	20462*	2	3
CCc1cc(/C(Cc2ccccn2)=N\O)c(O)cc1O	?	3	18010*	-2	-14
CC(=O)/C(=N\Nc1ccccc1)Sc1nnc(-c2ccccc2)n1-c1ccccc1	0	3	2531	-2	-1
CC1(C)C2CCC1(C)C(NC(=O)CCN1CCCCC1)C2 (centres undefined)	0	5	8866	-4	10
COc1cc([N+](=O)[O-])cc(/C=N\NC(=O)C2COc3ccccc3O2)c1O (centres undefined)	0	-3	4582	-2	-1
CCN1CCN(c2nc3c(c(=O)[nH]c(=O)n3C)n2CCCSc2ncccn2)CC1	0	54*	2506	-9	-13
COc1ccc(-c2nn3c(-c4ccccc4)nnc3s2)cc1	0	13	20178*	0	0
COc1cc2[nH]c(=S)n(NC(=O)CC(C)C)c(=O)c2cc1OC	?	-4	24467*	-4	-3
CCn1c(SCC(=O)c2ccc3c(c2)Cc2ccccc2-3)nnc1-c1ccc(N)cc1	-2	4	23475*	-10	0
NC(=O)CC(NC(=O)Cc1ccc(Cl)cc1)c1ccc(N2CCC(Cc3ccccc3)CC2)c([N+](=O)[O-])c1 (centres undefined)	0	1	3006	-1	-7
Cc1ccnc(Sc2ccc([N+](=O)[O-])cc2[N+](=O)[O-])n1	-1	6	21298*	-1	0
CCOC(=O)C1=C(c2ccccc2)N=c2sc(=Cc3cc(OC)c(OC)c(OC)c3)c(=O)n2C1c1cccs1 (centres undefined)	32*	nt	3180	37*	18
COc1ccc(-c2cc(-c3ccc(OC)cc3)nc(-c3ccc4c(c3)NC(=O)CO4)c2)cc1	-2	-32	23016*	-4	-3
COc1cc(NC(=O)COc2cccc(C)c2C)ccc1NC(=O)c1ccco1	-3	-18	3720	-4	-4
CCc1ccc(N(C(=O)CCC(=O)Nc2cc(C)on2)C(C(=O)NC(C)(C)C)c2ccc(OC)cc2)cc1 (centres undefined)	-1	-6	3818	-6	35*
CCOC(=O)CNC(=O)c1ccc(Br)s1	-1	0	3576	0	12
COc1ccc(OCCSc2nnc(CCNC(=O)c3ccc(Cl)c(Cl)c3)n2C)cc1	3	-8	20984*	-11	1
Clc1ccc(/C=N/NC2=Nc3cccc4cccc2c34)cc1	1	16	2827	0	-6
C=CCN(Cc1nc(-c2ccccc2)no1)C(=O)c1ccc2c(c1)OCO2	2	10	3506	25	8
CCOC(=O)c1cnn(-c2ccccc2)c1NC(=O)c1ccccc1	-1	-2	10095	-1	-3
COc1cc(C(=O)Nc2cccc(C(C)=O)c2)cc(OC)c1OC	-1	6	4555	3	-3
CCOc1cc(/C=C2\SC(=S)N(Nc3ccccc3)C2=O)ccc1O	39*	-22	3712	42*	30
COCCOC(=O)c1c(C)oc2ccc(OC(=O)COc3c(F)c(F)c(F)c(F)c3F)cc12	2	-7	22277*	-1	6
Cc1cc(C(=O)Nc2c(F)cc(F)cc2Br)c(C)o1	-4	1	17675*	1	-6
CCCC(=O)NC(Nc1ccc(S(=O)(=O)Nc2cc(C)on2)cc1)(C(=O)OCC)C(F)(F)F (centres undefined)	0	4	8537	3	0
CCCCN1C[C@H](CO)Oc2cccc(F)c2S1(=O)=O	0	-4	2816	0	-2
COc1ccc2nc(NCCO)[nH]c2c1	1	5	2282	-4	11
